Laboratory results: the supplement of paper PMC6555819

Columns and labels:
Assay in all cases: PBM binding z-score (relative to random genomic background probes); higher = stronger binding; sequences stand for … in GC…GCGATTGACAGCGTAGAATGAAGG
[1] = tested on: RARb homodimer (NR concentration 270 nM)
Summary of the method: (§1)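 On custom Agilent 4×180K arrays, double-stranded probes with 34-nt variable regions carried direct-repeat seeds, single-nucleotide variants, half-site ablations or random human genomic background. Ligand-free nuclear receptor dimers were applied for 1 h, and binding was read with antibodies against each partner (one per run). Binding z-scores come from regression-normalized fluorescence, with the random background probes as reference.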

[2] = tested on: RARg:RXRa (NR concentration 270 nM, RXRa partner concentration 90 nM)
Summary of the method: as §1

[3] = tested on: RARg homodimer (NR concentration 270 nM)
Summary of the method: as §1

[4] = tested on: RXRa DBDmut IVT, anti-RXR (DBD mutation: RXRa K156A/R161A, NR concentration 90 nM)
Summary of the method: as §1

[5] = tested on: RXRa homodimer (NR concentration 180 nM)
Summary of the method: as §1

[6] = tested on: THRa:RXRa (NR concentration 90 nM, RXRa partner concentration 90 nM)
Summary of the method: as §1

[7] = tested on: THRa homodimer (NR concentration 90 nM)
Summary of the method: as §1

[8] = tested on: VDR:RXRa (NR concentration 270 nM, RXRa partner concentration 90 nM)
Summary of the method: as §1

[9] = tested on: VDR homodimer (NR concentration 270 nM)
Summary of the method: as §1

Sequence | PBM binding z-score [1] | PBM binding z-score [2] | PBM binding z-score [3] | PBM binding z-score [4] | PBM binding z-score [5] | PBM binding z-score [6] | PBM binding z-score [7] | PBM binding z-score [8] | PBM binding z-score [9]
GCGACTGGGGCATCTGCAGGTTACCATAACTTAA | 1.06 | 1.21 | 0.411 | -0.0161 | 0.555 | 1.14 | -0.146 | -0.144 | -0.456
CCTAGAAGGCCAGGGTCACTCAAGCATTTCGCTT | 3.02 | 3.47 | 3.15 | 0.637 | 3.9 | 2.96 | 1.16 | 2.94 | 2.13
CCTAGCAGGCCAATCTGGGTCACACAAGGCTTGA | 2.53 | 1.61 | 1.82 | 0.0737 | 1.63 | 3.99 | 0.9 | 1.09 | 0.17
CAAACTAGGTCAAGGTAAAAGTCGGTTTGTGCCA | 3.47 | 3.84 | 5.09 | 1.52 | 2.93 | 3.03 | 1.49 | 1.79 | 0.742
CCAGACAGGTGAGAAGGGAACTCAGCCTCGATTA | 0.237 | -0.0873 | 0.115 | 0.063 | 0.0773 | 0.215 | 0.0826 | -0.443 | -0.25
TCTTGTAGATCAATAGAGGGTAAGAAAGTGCGCT | 0.255 | 0.119 | 0.175 | 1.1 | 0.491 | 0.828 | -0.673 | 0.717 | 0.445
CTCGACAGGTCGTGCTCAGGTGAGTATACCAAAC | 1.11 | 2.21 | 1.33 | 0.53 | 1.3 | 3.08 | 0.709 | 0.597 | 0.293
TCATATAGGTATAGGTGAAAGTCGAACGATATGA | 0.405 | 0.646 | 0.511 | 0.538 | 1.13 | 0.242 | -0.544 | 0.632 | -0.127
TCATATAGGTGAACAGGTGAAAGTCCGTAAGTTA | 1.38 | 1.52 | 1.13 | 1.68 | 1.75 | 1.13 | 0.464 | 1.19 | 0.153
TGAATGAGGTTATAAGATCATGGAACGTTGCAAA | 0.204 | 1.76 | 0.935 | 0.832 | 2.42 | 1.71 | 0.0513 | 1.44 | 0.42
GCCACTGGGGCAAAGCAGGTTACCATAAGGTTGG | 1.08 | 0.357 | 0.651 | -0.861 | 0.287 | 2.79 | -0.169 | -0.0502 | -0.617
CCAGACAGGTGAATGGTAACTCAGTCTGGTACGC | -0.113 | 0.0397 | 0.189 | -0.0115 | 0.0786 | -0.333 | -0.556 | -0.231 | -0.492
CCTAGCGGGCCAGGGTCACTCAAGCATTTCGCTT | 2.48 | 3.06 | 2.4 | -0.0113 | 3.72 | 2.72 | 1.19 | 2.36 | 1.28
